Experimental data taken from PubChem BioAssay (NCI).
Compounds without any hit were thinned out: in the full panel of roughly 83,000, 20% have a hit.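 Values shown are percent growth following 48 h exposure of cells in 96-well plates to a single concentration of compound; below 10 was considered active.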 Unmarked numbers belong to inactive results. Calls of active or inactive are those of the source.

Legend:
Test in all cases: NCI-60 one-dose screen, 48 h (100 = growth as untreated, 0 = no growth, -100 = all killed)
Conditions in all cases: 10 µM
HT29 colon = tested on: HT29 colon
SNB-75 CNS = tested on: SNB-75 CNS
SNB-19 CNS = tested on: SNB-19 CNS
U251 CNS = tested on: U251 CNS
PC-3 prostate = tested on: PC-3 prostate
SK-MEL-5 melanoma = tested on: SK-MEL-5 melanoma
UACC-62 melanoma = tested on: UACC-62 melanoma
LOX IMVI melanoma = tested on: LOX IMVI melanoma
SK-MEL-28 melanoma = tested on: SK-MEL-28 melanoma
SK-MEL-2 melanoma = tested on: SK-MEL-2 melanoma

| Structure (SMILES) | growth (HT29 colon) | growth (SNB-75 CNS) | growth (SNB-19 CNS) | growth (U251 CNS) | growth (PC-3 prostate) | growth (SK-MEL-5 melanoma) | growth (UACC-62 melanoma) | growth (LOX IMVI melanoma) | growth (SK-MEL-28 melanoma) | growth (SK-MEL-2 melanoma) |
| --- | --- | --- | --- | --- | --- | --- | --- | --- | --- | --- |
| COc1cc(/C=N/NC(=O)c2ccccc2Nc2cccc(C(F)(F)F)c2)cc(OC)c1OC | 8.62% (active) | 4.15% (active) | 61.4% | -32.1% (active) | -35.3% (active) | 29.2% | 10.3% | 11.9% | 39.3% | – |
| O=C(O)CCCCSc1ncnc2nc[nH]c12 | 106% | 102% | 107% | 95.5% | 99.1% | 101% | 111% | 92.3% | 112% | – |
| COc1cc(-c2cc(-c3cc4c([nH]c5ccccc54)c(-c4cc(OC)c(OC)c(OC)c4)n3)cc(-c3ccccc3)n2)cc(OC)c1OC | 44.4% | 36.2% | 66% | 62.1% | 48.3% | 40.1% | 40% | 59.5% | 62.5% | – |
| COc1ccc(/C=C/C(C)=N/OCC(=O)O)cc1 | 105% | 100% | 103% | 95.2% | 94.4% | 101% | 113% | 96.9% | 114% | – |
| O=C1OCC2=C1C(c1cccc(Cl)c1)c1cc3c(cc1N2CCO)OCO3 (centres undefined) | 4.61% (active) | 11.7% | 37.8% | 17.1% | 25.2% | 19% | 22.2% | 42.8% | 51.3% | – |
| CCN(CC)CCNc1ccc(CO)c2oc3cc(Cl)ccc3c(=O)c12 | 52.8% | 69.7% | 97% | 79.7% | 77.4% | 53.9% | 73.1% | 70.5% | 97.8% | 128% |
| COc1ccc(-c2nn(-c3cccc(NC(=O)c4cc(C(F)(F)F)cc(C(F)(F)F)c4)c3)cc2-c2ccncc2)cc1Cl | 61% | 60.9% | 90.8% | 54.7% | 40.7% | 62.9% | 73.6% | 80.3% | 67.3% | – |
| C#Cc1ccc(-n2c(/C=C/c3ccc(C(F)(F)F)cc3)nc3ncccc3c2=O)cc1 | 0.334% (active) | 25.7% | 68% | 39.2% | 29.4% | -73.6% (active) | 17% | -18% (active) | 33.3% | – |
| COc1ccc(CN2CCC(N3CCCC3=O)c3cc(Cl)ccc32)cc1 (centres undefined) | 88.8% | 103% | 99.5% | 105% | 84.4% | 103% | 85.2% | 103% | 116% | – |
| Cc1ccc(NC(=O)Nc2nc3ccccc3s2)cc1NC(=O)Nc1nc2ccccc2s1 | 90.1% | 61.5% | 92% | 77.2% | 44.5% | 79.6% | 86.6% | 91.7% | 101% | – |
| Cc1ccc(C)c(C(O)(c2cc(C)ccc2C)C2(O)CCCCC2)c1 | 90% | 95.9% | 98.8% | 90.1% | 86.8% | 99.4% | 89.7% | 86.6% | 105% | – |
| COc1cccc(Cn2c(-c3nonc3N)nc3ccccc32)c1 | -5.42% (active) | -16.7% (active) | 53.3% | 18.4% | 11% | 16.8% | 33.9% | 40.9% | 43.7% | – |
| CCCCCCCCCCCCCCCCCC(=O)OCCCCCCC | 102% | 98.3% | 116% | 100% | 92.9% | 110% | 110% | 96.5% | 122% | – |
| CCCCCCN1CCN(Cc2ccc(N(CC)CC)cc2)C(=O)C1=O | 2.25% (active) | 14% | 74.4% | 17.1% | 13.5% | 21.4% | 45% | 45.2% | 49.9% | – |
| CCOC(=O)CCC(NC(=O)c1ccc(N)cc1)C(=O)OCC (centres undefined) | 99.4% | 113% | 109% | 105% | 89.8% | 105% | 103% | 100% | 105% | – |
| O=C1CC[C@@H]2CCCC[C@@H]2C1 | 107% | 95.2% | 102% | 108% | 85.3% | 110% | 94.6% | 101% | 112% | – |
| O=C(Nc1nc2ccc(F)cc2s1)c1cc(-c2ccc(F)cc2)n2nc(-c3ccccc3)cc2n1 | 92.7% | 70.7% | 88% | 102% | 84.2% | 68.3% | 66.3% | 85.9% | 58.1% | – |
| COC(=O)c1c(-c2ccccc2)csc1NC(=O)c1c(-c2ccccc2)noc1C | 7.12% (active) | 48.1% | 43.9% | 13.3% | 32.5% | 32% | 48.3% | -50% (active) | 47.9% | – |
| ClCC#CCSc1ncnc2c1ncn2CC#CCCl | 17.7% | -57.5% (active) | 13.2% | 0.284% (active) | 32.3% | 9.62% (active) | 19.2% | -35.5% (active) | 39.5% | 41.1% |
| COc1ccc2c(c1)N(CCO)C1=C(C(=O)OC1)C2c1ccccc1 (centres undefined) | 1.72% (active) | 14.6% | 41.1% | 20.9% | 27.1% | 9.35% (active) | 20.1% | 43.3% | 53.7% | – |
| O=C(Nc1cccc(-n2cc(-c3ccncc3)c(-c3ccc(O)c(Cl)c3)n2)c1)c1ccc(Cl)c(Cl)c1 | 69.8% | 38.5% | 72.8% | 11% | 37.9% | 48.1% | 51.1% | 53% | 47.6% | – |
| O=[N+]([O-])c1cccc(-c2ncc(-c3ccc(Cl)cc3Cl)[nH]2)c1 | -65.2% (active) | 90.6% | 96.7% | -100% (active) | -82.6% (active) | 94.7% | 63.4% | -100% (active) | 92.8% | – |
| CC1(C)OC2=C(CC1Br)C(=O)C(=O)c1ccccc12 (centres undefined) | -11.7% (active) | 11.1% | -19% (active) | -73.7% (active) | -16.8% (active) | -99.7% (active) | -78.9% (active) | -77.3% (active) | -94% (active) | – |
| Cc1nc2oc3ccccc3c(=O)c2cc1C(=O)NCc1ccccc1 | 94.1% | 80.9% | 84.9% | 64.7% | 90.9% | 81% | 31.1% | 55.9% | 78.5% | 9.34% (active) |
| COc1ccc(S(=O)(=O)NCCCNc2nccc(-c3c(-c4ccc(F)cc4)nc4sccn34)n2)cc1 | 11% | 49.3% | 99.1% | 50% | 52.9% | 49.5% | 48.5% | 40.1% | 73.5% | – |
| O=C1N=NC2=C1c1c3ccccc3c(O)n1CC2 | 103% | 103% | 96.3% | 105% | 86.2% | 112% | 96.4% | 105% | 108% | – |
| COc1ccc(Nc2cc(C)nc(NCCCNc3ccnc4cc(Cl)ccc34)n2)cc1 | -70.2% (active) | -82.5% (active) | 6.85% (active) | -88.8% (active) | 7.12% (active) | -100% (active) | -89.8% (active) | -80% (active) | -100% (active) | – |
| COc1cc(Cl)cc(-c2nn(-c3cccc(NC(=O)c4ccc(N5CCOCC5)c(C(F)(F)F)c4)c3)cc2-c2ccncc2)c1 | 21.2% | 34.9% | 75.5% | 32.3% | 29.1% | 71.5% | 67.8% | 47.3% | 53.2% | – |
| O=C(N/N=C/c1cc2ccccc2c2ccccc12)c1cc(O)c(O)c(O)c1 | 94.8% | 56.4% | 50.6% | 20.3% | 52.3% | 52.9% | 41.5% | 47.2% | 55.6% | – |
